Data: PubChem BioAssay AID1159580 (chemical genetic matrix, 2015)
The whole screen tested about 5,500 compounds, of which about 2,000 (36%) were called active. Not shown: some 18% with an inconclusive outcome. This is one part of the list. A number with no mark means an inactive call. No stated cut-off is given here; in the data, active means normalized growth mostly below about 0.91 (no sharp cut-off); inconclusive means no clear call, values can overlap the other calls; inactive means mostly above about 0.92.

Assay: chemical genetic growth profiling, strain panel (AID 1159580);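 further: tested at 20 µM; growth read once vehicle control cultures reached saturation at 30 °C; 1 = growth at the plate median or of vehicle wells; lower values mean less growth of the strain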
Conditions: S. cerevisiae deletion strains, growth OD
[1] = locus YDL101C, strain DUN1, active compounds read low
[2] = locus YHR030C, strain SLT2, active compounds read low

**Q.** For FC(F)(F)c1ccnc(N2CCCN(C(=S)Nc3ccc(Cl)cc3Cl)CC2)n1, which normalized growth (locus YAR019C, strain CDC15, active compounds read low) is on record?
**A.** 0.974

**Q.** What about the normalized growth (locus YBL105C, strain PKC1, active compounds read low) of the same compound?
**A.** 0.977

**Q.** And the normalized growth (locus YBR135W, strain CKS1, active compounds read low)?
**A.** 0.972

**Q.** And the normalized growth (locus YBR136W, strain MEC1, active compounds read low)?
**A.** 0.973

**Q.** What about the normalized growth (locus YBR160W, strain CDC28, active compounds read low) of the same compound?
**A.** 0.974

**Q.** What about the normalized growth (locus YDL017W, strain CDC7, active compounds read low) of the same compound?
**A.** 0.966

**Q.** And the normalized growth (locus YDL028C, strain MPS1, active compounds read low)?
**A.** 0.975

**Q.** What about the normalized growth [1] of the same compound?
**A.** 0.975

**Q.** And the normalized growth (locus YDL108W, strain KIN28, active compounds read low)?
**A.** 0.975

**Q.** And the normalized growth (locus YDL132W, strain cdc53, active compounds read low)?
**A.** 0.977

**Q.** What about the normalized growth (locus YDL214C, strain PRR2, active compounds read low) of the same compound?
**A.** 0.966

**Q.** And the normalized growth (locus YDR052C, strain DBF4, active compounds read low)?
**A.** 0.972

**Q.** And the normalized growth (locus YDR054C, strain cdc34, active compounds read low)?
**A.** 0.976

**Q.** What about the normalized growth (locus YDR226W, strain ADK1, active compounds read low) of the same compound?
**A.** 0.982

**Q.** And the normalized growth (locus YDR477W, strain SNF1, active compounds read low)?
**A.** 0.985

**Q.** And the normalized growth (locus YER123W, strain YCK3, active compounds read low)?
**A.** 1

**Q.** And the normalized growth (locus YER133W, strain GLC7, active compounds read low)?
**A.** 0.993

**Q.** What about the normalized growth (locus YFL009W, strain cdc4, active compounds read low) of the same compound?
**A.** 0.98

**Q.** And the normalized growth (locus YFL029C, strain CAK1, active compounds read low)?
**A.** 0.963

**Q.** What about the normalized growth (locus YFR003C, strain YPI1, active compounds read low) of the same compound?
**A.** 0.972

**Q.** And the normalized growth (locus YFR019W, strain FAB1, active compounds read low)?
**A.** 0.996

**Q.** And the normalized growth (locus YFR028C, strain CDC14, active compounds read low)?
**A.** 0.979

**Q.** What about the normalized growth (locus YGR040W, strain KSS1, active compounds read low) of the same compound?
**A.** 0.985

**Q.** What about the normalized growth (locus YGR052W, strain FMP48, active compounds read low) of the same compound?
**A.** 1.04

**Q.** What about the normalized growth (locus YGR092W, strain DBF2, active compounds read low) of the same compound?
**A.** 0.9

**Q.** And the normalized growth [2]?
**A.** 0.712 (active)

**Q.** What about the normalized growth (locus YHR079C, strain IRE1, active compounds read low) of the same compound?
**A.** 0.848

**Q.** And the normalized growth (locus YHR082C, strain KSP1, active compounds read low)?
**A.** 1.08

**Q.** And the normalized growth (locus YHR205W, strain SCH9, active compounds read low)?
**A.** 0.946

**Q.** And the normalized growth (locus YIL147C, strain SLN1, active compounds read low)?
**A.** 0.972

**Q.** And the normalized growth (locus YJL095W, strain BCK1, active compounds read low)?
**A.** 0.942

**Q.** What about the normalized growth (locus YJL128C, strain PBS2, active compounds read low) of the same compound?
**A.** 0.978

**Q.** And the normalized growth (locus YJL157C, strain FAR1, active compounds read low)?
**A.** 0.981

**Q.** What about the normalized growth (locus YJR016C, strain ILV3, active compounds read low) of the same compound?
**A.** 0.989

**Q.** What about the normalized growth (locus YJR066W, strain TOR1 (second series), active compounds read low) of the same compound?
**A.** 0.953

**Q.** And the normalized growth (locus YJR066W, strain TOR1, active compounds read low)?
**A.** 1.03

**Q.** What about the normalized growth (locus YKL048C, strain ELM1, active compounds read low) of the same compound?
**A.** 0.961

**Q.** What about the normalized growth (locus YKL067W, strain YNK1, active compounds read low) of the same compound?
**A.** 0.973

**Q.** And the normalized growth (locus YKL101W, strain HSL1, active compounds read low)?
**A.** 0.958

**Q.** And the normalized growth (locus YKL193C, strain SDS22, active compounds read low)?
**A.** 0.978

**Q.** What about the normalized growth (locus YKL203C, strain TOR2, active compounds read low) of the same compound?
**A.** 1.02

**Q.** And the normalized growth (locus YLR113W, strain HOG1, active compounds read low)?
**A.** 0.689 (active)

**Q.** And the normalized growth (locus YLR133W, strain CKI1, active compounds read low)?
**A.** 0.979

**Q.** What about the normalized growth (locus YLR403W, strain SFP1, active compounds read low) of the same compound?
**A.** 0.982

**Q.** What about the normalized growth (locus YML070W, strain DAK1, active compounds read low) of the same compound?
**A.** 0.972

**Q.** What about the normalized growth (locus YMR001C, strain CDC5, active compounds read low) of the same compound?
**A.** 0.971

**Q.** And the normalized growth (locus YMR205C, strain PFK2 (second series), active compounds read low)?
**A.** 0.968

**Q.** What about the normalized growth (locus YMR277W, strain FCP1, active compounds read low) of the same compound?
**A.** 0.973

**Q.** And the normalized growth (locus YNL006W, strain LST8, active compounds read low)?
**A.** 0.98

**Q.** And the normalized growth (locus YNL020C, strain ARK1, active compounds read low)?
**A.** 0.966

**Q.** And the normalized growth (locus YNL161W, strain CBK1, active compounds read low)?
**A.** 0.982

**Q.** And the normalized growth (locus YNL183C, strain NPR1, active compounds read low)?
**A.** 1.01

**Q.** And the normalized growth (locus YNL207W, strain RIO2, active compounds read low)?
**A.** 0.964

**Q.** And the normalized growth (locus YNL222W, strain SSU72, active compounds read low)?
**A.** 0.978

**Q.** What about the normalized growth (locus YNL307C, strain MCK1 (second series), active compounds read low) of the same compound?
**A.** 0.95

**Q.** And the normalized growth (locus YOL078W, strain AVO1, active compounds read low)?
**A.** 0.986

**Q.** What about the normalized growth (locus YOL136C, strain PFK27, active compounds read low) of the same compound?
**A.** 0.959

**Q.** And the normalized growth (locus YOR061W, strain CKA2, active compounds read low)?
**A.** 0.961

**Q.** What about the normalized growth (locus YOR119C, strain RIO1, active compounds read low) of the same compound?
**A.** 1.06

**Q.** And the normalized growth (locus YOR231W, strain MKK1, active compounds read low)?
**A.** 0.873

**Q.** What about the normalized growth (locus YOR329C, strain SCD5, active compounds read low) of the same compound?
**A.** 0.973

**Q.** What about the normalized growth (locus YPL031C, strain PHO85, active compounds read low) of the same compound?
**A.** 0.975

**Q.** What about the normalized growth (locus YPL153C, strain RAD53, active compounds read low) of the same compound?
**A.** 0.982

**Q.** And the normalized growth (locus YPL204W, strain HRR25, active compounds read low)?
**A.** 0.966

**Q.** And the normalized growth (locus YPL209C, strain IPL1, active compounds read low)?
**A.** 0.973

**Q.** And the normalized growth (locus YPL256C, strain CLN2, active compounds read low)?
**A.** 0.777 (active)

**Q.** And the normalized growth (locus YPR025C, strain CCL1, active compounds read low)?
**A.** 0.976

**Q.** And the normalized growth (locus YPR106W, strain ISR1, active compounds read low)?
**A.** 0.977

**Q.** What about the normalized growth (locus YPR111W, strain DBF20, active compounds read low) of the same compound?
**A.** 0.96

**Q.** What about the normalized growth (strain NNK1, active compounds read low) of the same compound?
**A.** 0.962

**Q.** And the normalized growth (strain TSCII, active compounds read low)?
**A.** 0.978

**Q.** With CCCc1cnc(N2CCCN(C(=S)Nc3cccnc3)CC2)nc1 as the compound, how does the normalized growth (locus YAL013W, strain DEP1, active compounds read low) read?
**A.** 0.998

**Q.** And the normalized growth (locus YBR229C, strain ROT2, active compounds read low)?
**A.** 0.997

**Q.** What about the normalized growth (locus YCL061C, strain MRC1, active compounds read low) of the same compound?
**A.** 1.01

**Q.** What about the normalized growth [1] of the same compound?
**A.** 1.06

**Q.** And the normalized growth (locus YDR150W, strain NUM1, active compounds read low)?
**A.** 1.03

**Q.** What about the normalized growth (locus YEL061C, strain CIN8, active compounds read low) of the same compound?
**A.** 0.959

**Q.** And the normalized growth (locus YGR078C, strain PAC10, active compounds read low)?
**A.** 1.02

**Q.** And the normalized growth [2]?
**A.** 1.05

**Q.** What about the normalized growth (locus YHR087W, strain rtc3, active compounds read low) of the same compound?
**A.** 0.992

**Q.** What about the normalized growth (locus YJR043C, strain POL32, active compounds read low) of the same compound?
**A.** 1.03

**Q.** What about the normalized growth (locus YJR075W, strain HOC1, active compounds read low) of the same compound?
**A.** 1.03

**Q.** And the normalized growth (locus YLR039C, strain RIC1, active compounds read low)?
**A.** 1

**Q.** And the normalized growth (locus YLR058C, strain SHM2 (second series), active compounds read low)?
**A.** 0.996

**Q.** What about the normalized growth (locus YLR085C, strain ARP6, active compounds read low) of the same compound?
**A.** 1.04

**Q.** What about the normalized growth (locus YLR262C, strain YPT6, active compounds read low) of the same compound?
**A.** 1.01

**Q.** And the normalized growth (locus YML094W, strain GIM5, active compounds read low)?
**A.** 1.02

**Q.** And the normalized growth (locus YMR219W, strain ESC1, active compounds read low)?
**A.** 1.01

**Q.** What about the normalized growth (locus YMR263W, strain SAP30, active compounds read low) of the same compound?
**A.** 1.03

**Q.** And the normalized growth (locus YNL153C, strain GIM3, active compounds read low)?
**A.** 1.02

**Q.** What about the normalized growth (locus YNL298W, strain CLA4 (second series), active compounds read low) of the same compound?
**A.** 0.999

**Q.** And the normalized growth (locus YNL322C, strain KRE1, active compounds read low)?
**A.** 0.987

**Q.** What about the normalized growth (locus YNR030W, strain Alg12, active compounds read low) of the same compound?
**A.** 1.01

**Q.** And the normalized growth (locus YPL055C, strain LGE1, active compounds read low)?
**A.** 1.02

**Q.** What about the normalized growth (locus YPL241C, strain CIN2, active compounds read low) of the same compound?
**A.** 1.02

**Q.** And the normalized growth (locus YPR135W, strain CTF4, active compounds read low)?
**A.** 1.07
